Source: PubChem BioAssay (EPA / NIEHS)
Active and inactive are the calls of the source. Rule for the calls: active = hit-call score of the fitted dose curve at least 0.9, where 1 is the maximum; inactive = score below 0.9.

What follows are compounds tested on Protein phosphatase 2A (PPP2R4), PTPA (gene 5524) (assay: LTEA_HepaRG_PPP2R4: Life Technologies and Expression Analysis (LTEA) Assay for Protein phosphatase 2A (PPP2R4) using HepaRG (AID 2283522)). Conditions: mRNA level, 48 h; actives raise or lower the signal.
Method: LTEA_HepaRG is a cell based, multiplexed-readout assay that uses HepaRG, a human liver cell line, with measurements taken at 48 hours after chemical dosing on a 96-well plate.LTEA_HepaRG_PPP2R4 is one of 102 assay component(s) measured in the LTEA HepaRG cell culture assay. It is a marker of Cell proliferation, survival, death.Data from the assay component LTEA_HepaRG_PPP2R4 was analyzed into 1 endpoint. This assay endpoint, LTEA_HepaRG_PPP2R4, was analyzed with bidirectional fitting relative to DMSO as the negative control and baseline of activity. Using a type of inducible reporter, measures of mRNA induction for gain or loss-of-signal activity can be used to understand regulation of transcription factor activity. To generalize the intended target to other relatable targets, this assay endpoint is annotated to the phosphatase intended target family, where the subfamily is serine/threonine phosphatase.
A total of 1060 chemcials from the ToxCast library were tested in eight-point concentration-response experiments. Cell culture and cytotoxicity assays were conducted at Thermo Fisher Scientific's Custom Services facility (Madison, WI). A single lot of human HepaRG cells (Thermo Fisher Scientific, Frederick, MD) was used for the cell culture experiments. 96-well format collagen type I coated plates of human HepaRG cells were prepared using established methods. Briefly, cryopreserved HepaRG cells were thawed, plated at a density of approximately 100,000 cells/well in HepaRG Thaw, Plate, and General Purpose media (HPRG770, Thermo Fisher Scientific), and incubated for 48 hours. 0.5% DMSO was selected as vehicle control to balance the requisite need of DMSO in HepaRG cultures to maintain differentiation (for example, baseline metabolism, proportions of hepatocytes vs. cholangiocytes), while enabling further hepatic receptor pathway activation (for example, PXR and CAR) in response to chemical exposure. 48 hours after plating, the culture medium was replaced with HepaRG Serum-Free Incudtion Media. Cells were exposed to each test chemical in duplicate and maintained in CO2 incubators for another 48 hours. Chemical plates were thawed to room temperature and 200x concentrations of treatment groups were prepared. 8-point conentration-reponse curves were made with the highest exposure at 100 uM, followed by half-log dilutions, all in 0.5% DMSO. Each test plate contained variouse controls, induction positive controls (1mM phenobarbital), cytotoxicity positive controls ([…] aflatoxin B1), vehicle controls (0.5% DMSO), and total lysis controls (0.5% DMSO). Cell morphology images were taken using an Essen IncuCyte FLR automated microscope, with six 96-well plates imaged in about 24 minutes. Images were captured and exported and JPEG files. Spent culture media was transfered to black-well plates for the LDH assay, and remaining media was sorted at -80 C for later use. Cells were treated with RLT buffer and frozen until shipped for gene expression analysis. Total RNA was isolated from the cell suspension in 75 uL of Buffer RLT (Qiagen, Germantown, MD 20874) by Quintiles/Expression Analysis (Durham, NC) using a custom isolation procedure. Total RNA from each plate well was transferred to a preamplification plate. Fluidigm's 96.96 Dynamic ArrayTM (Fluidigm, Amsterdam, the Netherlands) technology was used for gene expression analyses by quantitative reverse transcription polymerase chain reaction (qRT-PCR, performed by Quintiles/Expression Analysis, Durham, NC)89. Standard TaqManTM Assays (Applied Biosystems/ThermoFisher Scientific, Foster City, CA) were used to assess the expression of 93 genes selected based on their selectivity and sensitivity to important hepatic receptors known to be modulated by environmental chemicals; importance in human hepatocyte functionality; and hepatotoxicity. […]

| Compound | outcome | AC50 |
| --- | --- | --- |
| CCCCC(CC)COC(=O)c1ccccc1C(=O)O (stereo not given) | inactive | – |
| CCOC(=O)C(C)Oc1ccc(Oc2cnc3cc(Cl)ccc3n2)cc1 (stereo not given) | inactive | – |
| CSC(=O)c1cccc2nnsc12 | inactive | – |
| OB(O)O | inactive | – |
| CCN(Cc1c(F)cccc1Cl)c1c([N+](=O)[O-])cc(C(F)(F)F)cc1[N+](=O)[O-] | inactive | – |
| COC(=O)CSc1cc(N=c2sc(=O)n3n2CCCC3)c(F)cc1Cl | inactive | – |
| CCN(CC)C(=O)c1cccc(C)c1 | inactive | – |
| Cc1nn(C)c(Oc2ccccc2)c1C=NOCc1ccc(C(=O)OC(C)(C)C)cc1 | – | 5.33 µM (active) |
| C[C@]12CC[C@@H]3c4ccc(O)cc4C[C@@H](CCCCCCCCCS(=O)CCCC(F)(F)C(F)(F)F)[C@H]3[C@@H]1CC[C@@H]2O (stereo not given in full) | – | 0.0315 µM (active) |
| CCCOC(=O)NCCCN(C)C | inactive | – |
| CCOC(=O)c1ccc(O)cc1 | inactive | – |
| CC(C)CCCCCCc1ccc(O)cc1 | inactive | – |
| CC1(C)C(C=C(Cl)Cl)C1C(=O)OCc1cccc(Oc2ccccc2)c1 (stereo not given) | inactive | – |
| CCCCCOC(=O)COc1cc(N2C(=O)C3=C(CCCC3)C2=O)c(F)cc1Cl | inactive | – |
| CCOC(=O)C(C)Oc1ccc(Oc2nc3ccc(Cl)cc3o2)cc1 (stereo not given) | inactive | – |
| CCCN(CCC)C(=O)SCC | inactive | – |
| CCCCOCCOCCOCc1cc2c(cc1CCC)OCO2 | inactive | – |
| O=C(Nc1ccc([N+](=O)[O-])cc1Cl)c1cc(Cl)ccc1O | – | 3.47 µM (active) |
| S=C([S-])NCCNC(=S)[S-].[Mn+2] | – | 5.29 µM (active) |
| CCOC(=O)COc1cc(-n2ncc(C(F)(F)F)c(C)c2=O)c(F)cc1Cl | inactive | – |

| Compound | outcome | AC50 |
| --- | --- | --- |
| O=C(c1ccc(O)cc1O)c1ccc(O)cc1O | inactive | – |
| C[C@]12C[C@H](O)[C@H]3[C@@H](CCC4=CC(=O)CC[C@@]43C)[C@@H]1CC[C@@H]2C(=O)CO | inactive | – |
| C#C[C@]1(O)CC[C@H]2[C@@H]3CCC4=CC(=O)CC[C@@H]4[C@H]3CC[C@@]21CC | inactive | – |
| c1ccc2[nH]c(-c3cscn3)nc2c1 | inactive | – |
| CCCN(CCC)c1c([N+](=O)[O-])cc(C(F)(F)F)c(N)c1[N+](=O)[O-] | inactive | – |
| Oc1ccc(C(c2ccc(O)cc2)C(Cl)(Cl)Cl)cc1 | – | 82.3 µM (active) |
| COCCO | inactive | – |
| O=C(c1ccccc1)C1CCCCC1 | inactive | – |
| COC(=O)c1ccc(I)cc1S(=O)(=O)NC(=O)Nc1nc(C)nc(OC)n1 | inactive | – |
| CCCCOC(=O)C(C)Oc1ccc(Oc2ccc(C(F)(F)F)cn2)cc1 (stereo not given) | inactive | – |
| CCCCCCC(C)OC(=O)COc1nc(F)c(Cl)c(N)c1Cl (stereo not given) | inactive | – |
| CCSC(=O)N(CC(C)C)CC(C)C | inactive | – |
| CCCCC(CC)CN1C(=O)C2C3C=CC(C3)C2C1=O (stereo not given) | – | 50 µM (active) |
| C#CCOC(=O)[C@@H](C)Oc1ccc(Oc2ncc(Cl)cc2F)cc1 | inactive | – |
| CN(C)C(=O)Nc1ccc(Cl)c(Cl)c1 | inactive | – |
| CCNc1nc(N)nc(Cl)n1 | inactive | – |
| COC(=O)c1ccccc1C(=O)O | inactive | – |
| O=C(O)c1ccccc1 | inactive | – |
| CCOC(=O)NCCOc1ccc(Oc2ccccc2)cc1 | inactive | – |
| COc1c(Cl)ccc(Cl)c1C(=O)O | inactive | – |
